The source made the active and inactive calls. The calls were made as follows: active = hit-call score of the fitted dose curve at least 0.9, where 1 is the maximum; inconclusive = response in the unintended direction; inactive = score below 0.9.
What follows are compounds tested against Peroxisome proliferator-activated receptor gamma (Homo sapiens) (UniProt P37231) (assay: OT_PPARg_PPARgSRC1_1440: Odyssey Thera (OT) 24-hour Protein-Complementation Assay for Peroxisome Proliferator-activated Receptor Gamma/ SRC-1 Co-activator (AID 2283388);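 also: nuclear to cytoplasmic ratio of reconstituted Venus YFP fluorescence in fixed imaged cells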).
Description: OT_PPARg_PPARgSRC1_1440 is a cell-based assay that uses HEK293T, a human kidney cell line, with measurements taken at 24 hours after chemical dosing in a 384-well plate.OT_PPARg_PPARgSRC1_1440 is one of one assay component(s) measured or calculated from the OT_PPARg_PPARgSRC1_1440 assay. It is designed to make measurements of protein fragment complementation, a form of binding reporter, as detected with fluorescence intensity signals by Protein-fragment Complementation technology.Data from the assay component OT_PPARg_PPARgSRC1_1440 was analyzed into 1 assay endpoint. This assay endpoint, OT_PPARg_PPARgSRC1_1440, was analyzed in the positive analysis fitting direction relative to DMSO as the negative control and baseline of activity. Using a type of binding reporter, measures of receptor for gain-of-signal activity can be used to understand the binding at the pathway-level as they relate to the gene PPARG. Furthermore, this assay endpoint can be referred to as a primary readout, because the performed assay has only produced 1 assay endpoint. To generalize the intended target to other relatable targets, this assay endpoint is annotated to the nuclear receptor intended target family, where the subfamily is non-steroidal.
The OT PPARg/SRC-1 assay assessed receptor-chemical interactions using a rapidly maturing, intensely fluorescent mutant of YFP known as Venus, rationally dissected into two separate fragments. The fragments were obtained as follows: first, fragments coding for YFP1 and YFP2 (corresponding to amino acid residues 1-158 and 159-239 of the full length YFP, respectively) were generated by oligonucleotide synthesis (Blue Heron Biotechnology), and then PCR mutagenesis was used to generate the mutant fragments IFP1 and IFP2. Fusion constructs were transfected into HEK293T cells with a (Gly4Ser)2 linker between the PPARg/SRC-1 and YFP fragment genes to facilitate complementation when interacting proteins bring fragments into close proximity. The construct is transiently transfected in HEK293T cells 48 hours prior to treatment with test compounds. Cells are seeded into optical quality 384-well poly-D-lysine coated plates in MEM alpha medium (Invitrogen) supplemented with 10 percent FBS (Gemini Bio-Products) 1 percent penicillin and 1 percent streptomycin, and grown in 37C incubator equilibrated to 5 percent CO2. Cells are allowed to adhere for 24 hours prior to treatment with compounds of interest or controls for 24 hours. Cells are fixed in 4 percent formaldehyde and stained with Draq5 (BioStatus) to identify cells and subcellular compartment boundaries prior to signal detection. 8 Images per well were acquired on an Evotec Opera at 2 wavelengths (488 and 635nm), and the ratio of fluorescence in the nucleus relative to fluorescence in the cytoplasm (N/C Ratio) in the 488nm channel was calculated for a minimum of 350 cells per image.

Sequence of Peroxisome proliferator-activated receptor gamma (Homo sapiens) (P37231 whole entry, looked up, the tested form may be a part): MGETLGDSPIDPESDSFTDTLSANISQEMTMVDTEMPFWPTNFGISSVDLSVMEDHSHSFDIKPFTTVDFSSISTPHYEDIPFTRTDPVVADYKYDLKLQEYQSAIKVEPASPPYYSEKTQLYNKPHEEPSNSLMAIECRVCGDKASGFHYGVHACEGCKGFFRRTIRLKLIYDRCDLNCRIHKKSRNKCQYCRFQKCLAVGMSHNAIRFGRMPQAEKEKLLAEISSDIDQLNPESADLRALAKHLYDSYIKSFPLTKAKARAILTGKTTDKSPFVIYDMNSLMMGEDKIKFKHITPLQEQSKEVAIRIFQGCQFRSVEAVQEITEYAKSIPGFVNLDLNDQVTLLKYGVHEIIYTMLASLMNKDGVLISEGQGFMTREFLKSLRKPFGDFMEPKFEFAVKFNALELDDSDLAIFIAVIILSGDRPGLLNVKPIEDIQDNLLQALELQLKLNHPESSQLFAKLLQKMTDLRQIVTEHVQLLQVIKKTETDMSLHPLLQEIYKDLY

outcome, inactive:
O=C1NS(=O)(=O)c2ccccc21, CC(=O)Nc1ccc(O)cc1, CC(C)c1c(C(=O)Nc2ccccc2)c(-c2ccccc2)c(-c2ccc(F)cc2)n1CC[C@@H](O)C[C@@H](O)CC(=O)O, CC(O)COc1ccccc1 (stereo unspecified), CCCCCCCCCCCC, COc1cc([N+](=O)[O-])ccc1N, NC(=NCCCCCCN=C(N)/N=C(\N)Nc1ccc(Cl)cc1)/N=C(\N)Nc1ccc(Cl)cc1, Cc1cc(C(C)(C)C)c(O)c(C(C)(C)C)c1, c1cnc2c(c1)ccc1cccnc12, N=C(N)c1ccc(OCCCCCOc2ccc(C(=N)N)cc2)cc1, Cc1cc(C(=C2C=CC(=Nc3ccc(S(=O)(=O)O)cc3)C=C2)c2ccc(Nc3ccc(S(=O)(=O)O)cc3)cc2)cc(S(=O)(=O)O)c1N, CCCCCCCCCCCC(=O)O, O=C(O)C(=O)O, C=CC(C)(CCC=C(C)C)OC(C)=O (stereo unspecified), CCCCCCc1ccc(N)cc1, CCCCCCC(C)(C)C(=O)O, CN(Cc1cnc2nc(N)nc(N)c2n1)c1ccc(C(=O)N[C@@H](CCC(=O)O)C(=O)O)cc1, CCCCCCCCCC=CCC1CC(=O)OC1=O (stereo unspecified), CCCCc1ccc2ccccc2c1S(=O)(=O)O, C[C@]12CC[C@@H]3c4ccc(O)cc4CC[C@H]3[C@@H]1C[C@@H](O)[C@@H]2O, Cc1ccc(C)c(S(=O)(=O)O)c1, CCCCc1oc2ccccc2c1C(=O)c1cc(I)c(OCCN(CC)CC)c(I)c1, NCCN, Cc1cc(Cc2cc(C)cc(C(C)(C)C)c2O)c(O)c(C(C)(C)C)c1, CCCCCCCCCCCCOC(=O)c1cc(O)c(O)c(O)c1, CCCCC(CC)C(=O)O (stereo unspecified), O=C(O)c1cccc(C(=O)O)n1, NCc1cccc(CN)c1, CC(C)[C@@H]1CC[C@@H](C)C[C@H]1O, O=C(CCCN1CCC(O)(c2ccc(Cl)cc2)CC1)c1ccc(F)cc1, OCC(CO)(CBr)CBr, NS(=O)(=O)O, CCc1ccccc1O, CCC(C)c1ccccc1O (stereo unspecified), CCCCCC(C)OC(=O)COc1ccc(Cl)c2cccnc12 (stereo unspecified), O=S(=O)(O)c1ccccc1

From PubChem BioAssay (EPA / NIEHS)
